Data on six molecules can be found in PubChem BioAssay.

Calls of active or inactive are those of the source.

In assay [1] the test system is Plasmodium falciparum Sir2 (PF13_0152, Sir2A). As to the kind of experiment: Plasmodium falciparum Sir2A binding compounds – biochemical, small-molecule microarray, 635 nm fluorescence, primary screen (AID 1098).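 Also: score merges spot fluorescence intensity with its signal-to-noise ratio.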 The note with it: fluorescence 635 nm, higher = more signal.
Assay [2] is described as follows: probe aDKK1 binding to arrayed compounds – biochemical, biotinylated probe, 635/667 nm fluorescence, primary screen (AID 1099).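 Also: score merges 667nm spot fluorescence with signal to noise across triplicate slides.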 The note with it: small-molecule microarray, higher = more signal.
Assay [3] is described as follows: probe aCHRDL2 binding to arrayed compounds – biochemical, biotinylated probe, 635/667 nm fluorescence, primary screen (AID 1100). The settings on record: small-molecule microarray, higher = more signal.
Assay [4] can be described thus: change in splice reporter luminescence, either direction, cell-based, HEK293, spliceosome inhibition project, primary screen (AID 1101).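 Also: HEK293 cells carrying a splicing-competent luciferase reporter gene; test concentration not given here.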 The settings on record: HEK293 splicing luciferase reporter, 24 h, higher = more signal, called active from +8 up or from −8 down.
Assay [5] has as its target Fibroblast growth factor 10 (Homo sapiens) (UniProt O15520). Briefly: compounds binding fibroblast growth factor 10 – biochemical, small-molecule microarray, 635 nm fluorescence, primary screen (AID 1102). The settings on record: FGF10 binding, fluorescence 635 nm, higher = more signal.
The subject of assay [6] is glycogen synthase kinase-3 (GSK3A per assay name; protocol says GSK3B). As to the kind of experiment: compounds binding glycogen synthase kinase-3 – biochemical, small-molecule microarray, 635 nm fluorescence, GSK3A, primary screen (AID 1103). Also: the record names both GSK3A and GSK3B. The settings on record: fluorescence 635 nm, higher = more signal.
Assay [7] concerns the target Epidermal growth factor receptor (Homo sapiens) (UniProt P00533). As to the kind of experiment: compounds binding epidermal growth factor receptor – biochemical, small-molecule microarray, 635 nm fluorescence, primary screen (AID 1104).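 Also: score merges 667 nm emission intensity with spot signal to noise over triplicate slides.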 The note with it: EGFR binding, higher = more signal.
Assay [8] has as its target Follistatin-related protein 3 (Homo sapiens) (UniProt O95633). As to the kind of experiment: compounds binding follistatin-related protein 3 – biochemical, small-molecule microarray, 635 nm fluorescence, primary screen (AID 1105).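 Also: score merges emission near 667 nm and signal to noise per printed spot across three slides.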 The settings on record: FSTL3 binding, higher = more signal.
For assay [9], the target named is Dickkopf-related protein 1 (Homo sapiens) (UniProt O94907). As to the kind of experiment: small molecules binding DKK1 protein – biochemical, small-molecule microarray, 635 nm fluorescence scan, primary screen (AID 1106).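 Also: score merges emission near 667 nm with signal to noise over three replicate slides.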 The note with it: higher = more signal.
Dickkopf-related protein 1 (Homo sapiens), sequence (O94907 whole entry, looked up): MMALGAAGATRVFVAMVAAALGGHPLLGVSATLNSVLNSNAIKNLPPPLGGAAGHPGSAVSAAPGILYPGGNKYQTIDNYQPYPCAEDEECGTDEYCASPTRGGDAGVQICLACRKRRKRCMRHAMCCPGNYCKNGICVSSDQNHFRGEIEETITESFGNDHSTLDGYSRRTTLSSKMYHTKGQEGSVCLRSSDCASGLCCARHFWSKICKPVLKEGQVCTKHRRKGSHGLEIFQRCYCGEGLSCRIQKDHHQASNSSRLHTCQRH
Assay [10] concerns Inhibin beta A chain (activin A). As to the kind of experiment: small molecules binding activin A – biochemical, small-molecule microarray, 635 nm fluorescence scan, primary screen (AID 1107).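 Also: mouse activin A protein probed at 4.33 µg/mL on printed slides; score merges bound-protein fluorescence near 667 nm with spot signal-to-noise.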 The settings on record: INHBA, higher = more signal.
Assay [11] relates to Human papillomavirus type 1a protein E7 (residues 44-93). As to the kind of experiment: small molecules binding HPV E7 44-93 – biochemical, small-molecule microarray, residues 44-93, 635 nm fluorescence, primary screen (AID 1108).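 Also: E7 fragment applied at 1 µg/mL in TBST for 1 h at 4 C; score combines spot fluorescence with its signal to noise ratio.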 The note with it: fluorescence 635 nm, higher = more signal.
Assay [12] is described as follows: hepatitis C replication reporter changes, two-sided – Huh7 cells, luciferase reporter, HCV replication inhibitor project, primary screen (AID 1109).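 Also: huh7 hepatoma cells harbouring a luciferase neomycin HCV replicon reporter; luciferase luminescence as measure of HCV replicon replication; test concentration not given here.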 The note with it: Huh7 HCV replicon luciferase reporter, 48 h; higher = more signal. On the technique in general: Reporter assays use an easily measured gene product as a stand-in for the process of interest.
Assay [13] addresses Left-right determination factor 2 (Homo sapiens) (UniProt O00292). As to the kind of experiment: small molecules binding LEFTY2 protein – biochemical, small-molecule microarray, 635 nm fluorescence scan, primary screen (AID 1110). The note with it: higher = more signal.
For assay [14], the target named is Calmodulin-1 (Homo sapiens) (UniProt P0DP23). As to the kind of experiment: small molecules binding calmodulin-1 with EGTA – biochemical, small-molecule microarray, Cy5-labelled CALM1, profiling panel (AID 1111).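 Also: labelled calmodulin applied in Tris saline Tween buffer holding calcium plus EGTA and DTT.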 The note with it: Cy5-CALM1 binding fluorescence, higher = more signal.
Assay [15] has the same target. As to the kind of experiment: small molecules binding Ca-loaded calmodulin-1 – biochemical, small-molecule microarray, Cy5-labelled CALM1, plus calcium, artefact control for SMM control-protein annotation, profiling panel (AID 1112).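 Also: score merges spot fluorescence with signal to noise from triplicate slides.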 The note with it: Cy5-CALM1 binding fluorescence, higher = more signal.
The nature of assay [16]: probe aWnt5a binding to arrayed compounds – biochemical, biotinylated probe, 635/667 nm fluorescence, primary screen (AID 1113).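 Also: score merges 667 nm fluorescence intensity with signal-to-noise per printed feature.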 The settings on record: small-molecule microarray, higher = more signal.
Assay [17] is described as follows: probe aShh binding to arrayed compounds – biochemical, biotinylated probe, 635/667 nm fluorescence, primary screen (AID 1114).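 Also: probe is biotin-labelled aShh protein from a stem cell growth factor screen; measures binding of labelled protein to compounds printed on the slide; score merges feature fluorescence at 667 nm with signal-to-noise.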 The settings on record: small-molecule microarray, higher = more signal.
Assay [18] in a line: probe aNog binding to arrayed compounds – biochemical, biotinylated probe, 635/667 nm fluorescence, primary screen (AID 1115).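 Also: probe is biotinylated aNog protein used at 0.15 µg/mL for 1 h at 4 C; z-score combines 667 nm fluorescence of each spot with its signal to noise.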 The note with it: small-molecule microarray, higher = more signal.
The target of assay [19] is Torsin-1A-interacting protein 1 (Homo sapiens) (UniProt Q5JTV8). As to the kind of experiment: compound microarray binding of lysate hLAP1 – cell lysate, small-molecule microarray, COS7 lysate, 635/667 nm fluorescence, primary screen (AID 1116). The note with it: 635 nm fluorescence, higher = more signal.
Torsin-1A-interacting protein 1 (Homo sapiens), sequence (Q5JTV8 whole entry, looked up): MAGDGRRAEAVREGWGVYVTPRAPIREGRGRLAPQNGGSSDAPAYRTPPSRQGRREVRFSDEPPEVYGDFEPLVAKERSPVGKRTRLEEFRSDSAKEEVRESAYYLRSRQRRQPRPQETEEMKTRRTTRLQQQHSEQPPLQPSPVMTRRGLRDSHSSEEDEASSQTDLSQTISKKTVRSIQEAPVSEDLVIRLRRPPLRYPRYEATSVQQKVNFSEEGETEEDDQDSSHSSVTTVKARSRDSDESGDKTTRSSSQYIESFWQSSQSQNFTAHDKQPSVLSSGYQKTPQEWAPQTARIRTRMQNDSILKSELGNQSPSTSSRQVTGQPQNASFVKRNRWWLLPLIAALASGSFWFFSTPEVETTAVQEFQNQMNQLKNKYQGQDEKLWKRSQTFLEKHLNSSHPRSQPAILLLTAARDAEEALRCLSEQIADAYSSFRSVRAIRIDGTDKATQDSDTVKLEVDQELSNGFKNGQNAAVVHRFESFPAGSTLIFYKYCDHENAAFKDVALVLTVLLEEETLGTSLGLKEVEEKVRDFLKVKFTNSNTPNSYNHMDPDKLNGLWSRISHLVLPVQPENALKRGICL
The target of assay [20] is Alpha-bungarotoxin (Bungarus multicinctus) (UniProt P60615). Briefly: compounds binding labelled alpha-BTX control protein – biochemical, small-molecule microarray, Alexa647 label, 635/667 nm fluorescence, artefact control for SMM control protein annotation, profiling panel (AID 1117). The settings on record: alpha-BTX-A647 binding fluorescence, higher = more signal.
Alpha-bungarotoxin (Bungarus multicinctus), sequence (P60615 whole entry, looked up): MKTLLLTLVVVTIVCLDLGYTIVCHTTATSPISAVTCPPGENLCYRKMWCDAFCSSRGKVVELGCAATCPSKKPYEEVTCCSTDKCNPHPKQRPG

Left-right determination factor 2 (Homo sapiens), sequence (O00292 whole entry, looked up): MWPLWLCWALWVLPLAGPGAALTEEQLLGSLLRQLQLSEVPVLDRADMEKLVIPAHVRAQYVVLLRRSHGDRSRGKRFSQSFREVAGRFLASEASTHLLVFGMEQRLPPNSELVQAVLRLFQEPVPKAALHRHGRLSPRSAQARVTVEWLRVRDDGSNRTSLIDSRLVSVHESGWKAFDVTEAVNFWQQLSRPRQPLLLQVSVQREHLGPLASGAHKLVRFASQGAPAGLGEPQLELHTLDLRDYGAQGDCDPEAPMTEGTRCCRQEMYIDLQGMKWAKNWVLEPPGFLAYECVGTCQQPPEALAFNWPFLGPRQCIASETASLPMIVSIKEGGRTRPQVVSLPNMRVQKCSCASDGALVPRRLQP
Epidermal growth factor receptor (Homo sapiens), sequence (P00533 whole entry, looked up): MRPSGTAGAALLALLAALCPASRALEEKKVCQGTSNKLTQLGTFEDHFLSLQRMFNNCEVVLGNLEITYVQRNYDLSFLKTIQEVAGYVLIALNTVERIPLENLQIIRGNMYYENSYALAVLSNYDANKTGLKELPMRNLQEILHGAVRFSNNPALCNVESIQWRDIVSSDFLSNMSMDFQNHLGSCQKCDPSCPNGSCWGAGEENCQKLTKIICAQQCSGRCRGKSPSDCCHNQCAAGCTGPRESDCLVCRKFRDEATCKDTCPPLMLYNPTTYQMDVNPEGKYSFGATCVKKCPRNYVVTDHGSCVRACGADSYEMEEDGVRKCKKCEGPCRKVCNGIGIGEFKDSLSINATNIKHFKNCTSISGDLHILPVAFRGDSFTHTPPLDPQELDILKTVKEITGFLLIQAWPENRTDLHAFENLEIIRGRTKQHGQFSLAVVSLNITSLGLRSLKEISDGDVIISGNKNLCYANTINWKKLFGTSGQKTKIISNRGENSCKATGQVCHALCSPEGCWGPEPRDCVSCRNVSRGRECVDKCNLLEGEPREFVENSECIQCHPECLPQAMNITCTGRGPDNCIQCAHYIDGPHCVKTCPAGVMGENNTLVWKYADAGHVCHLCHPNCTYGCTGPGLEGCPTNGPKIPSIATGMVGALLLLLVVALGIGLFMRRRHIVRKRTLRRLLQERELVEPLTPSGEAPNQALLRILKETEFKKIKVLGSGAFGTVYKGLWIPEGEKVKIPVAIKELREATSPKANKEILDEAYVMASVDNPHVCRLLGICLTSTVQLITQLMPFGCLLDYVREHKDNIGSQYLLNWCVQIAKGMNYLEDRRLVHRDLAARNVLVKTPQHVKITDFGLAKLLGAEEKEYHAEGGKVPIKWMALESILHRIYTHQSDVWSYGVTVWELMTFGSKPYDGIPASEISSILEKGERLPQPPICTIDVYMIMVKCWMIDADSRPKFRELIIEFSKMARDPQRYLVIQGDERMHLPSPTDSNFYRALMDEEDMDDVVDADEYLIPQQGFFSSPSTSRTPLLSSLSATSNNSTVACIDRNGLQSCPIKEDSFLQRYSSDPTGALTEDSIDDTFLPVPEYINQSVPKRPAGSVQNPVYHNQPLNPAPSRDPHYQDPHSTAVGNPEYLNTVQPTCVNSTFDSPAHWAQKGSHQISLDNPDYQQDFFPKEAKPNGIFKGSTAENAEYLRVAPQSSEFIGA
Follistatin-related protein 3 (Homo sapiens), sequence (O95633 whole entry, looked up): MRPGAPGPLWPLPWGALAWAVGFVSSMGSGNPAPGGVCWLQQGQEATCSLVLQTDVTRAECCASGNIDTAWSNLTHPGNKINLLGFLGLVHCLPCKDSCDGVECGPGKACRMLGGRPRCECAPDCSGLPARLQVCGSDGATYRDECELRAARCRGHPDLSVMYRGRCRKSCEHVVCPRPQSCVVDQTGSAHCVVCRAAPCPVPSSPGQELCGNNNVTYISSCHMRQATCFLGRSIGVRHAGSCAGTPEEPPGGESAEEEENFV
Fibroblast growth factor 10 (Homo sapiens), sequence (O15520 whole entry, looked up): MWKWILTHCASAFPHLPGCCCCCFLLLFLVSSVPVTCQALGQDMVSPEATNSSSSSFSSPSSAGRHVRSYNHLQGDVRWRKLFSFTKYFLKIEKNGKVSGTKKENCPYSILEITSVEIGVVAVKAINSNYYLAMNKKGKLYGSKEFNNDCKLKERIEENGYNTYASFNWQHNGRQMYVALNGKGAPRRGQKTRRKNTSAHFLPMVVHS

Consider `CC[C@@H](O[Si](C#C[Si](C(C)C)(C(C)C)C(C)C)(C(C)C)C(C)C)c1cn(Cc2cccc(Cl)c2)nn1`, for which the composite z-score in [1] was 0.433; in assay [2], -0.0597; in assay [3] it was -0.3; in assay [5], 0.418; in assay [6] it was 0.791; in assay [7] it was 0.293. The composite z-score in assay [8] was 0.775; in assay [9], 0.388; in [10], 0.232; in assay [11], 0.906; in [13], 0.374; in assay [14], 0.0371. Further, the composite z-score in [15] was -0.461; in assay [16], -0.0194; in [17], -0.154; in [18], -0.124; in assay [19], 0.403; in [20], 0.485. The results for the z-score in [4] and in assay [12] were 0.453 (inactive) and -0.959, respectively.

As for `C=CCNC(=O)[C@@H]1[C@H]2C(=O)O[C@H](c3ccccc3)[C@H](c3ccccc3)N2[C@H](c2ccc(OCCO)cc2)[C@@]12C(=O)N(C(=O)OCCOC)c1ccccc12`, the composite z-score in [1] was 1.2; in assay [2], -0.144; in assay [3] it was 0.496; in [5] it was 1.28; in assay [6], 1.08; in [7], 0.459. The composite z-score worked out at 1.03 in assay [8]; 0.0392 in [9]; 0.745 in [10]; 1.11 in assay [11]; 0.47 in assay [13]; 0.789 in assay [14]. Also, the composite z-score in assay [15] was 0.132; in assay [16], -0.096; in assay [17], 0.0639; in assay [18] it was -0.103; in assay [19], 1.58; in assay [20], 1.04. The results for the z-score in assay [4] and in [12] were 0.263 (inactive) and -0.945, respectively.

As to `[N-]=[N+]=Nc1ccccc1C[C@]1(C(=O)N2CCCCC2)N=C(c2ccc(OCCCO)cc2)O[C@H]1c1ccccc1`, the composite z-score turned out to be 1.46 in [1]; 1.01 in assay [2]; 1.11 in assay [3]; 1.25 in assay [5]; 0.952 in assay [6]; 0.102 in [7]. For the same molecule, the composite z-score was 0.616 in assay [8]; 0.26 in [9]; 0.781 in assay [10]; -0.0987 in assay [11]; 0.0344 in [13]; 1.8 in assay [14]. Besides, the composite z-score in assay [15] was 0.727; in assay [16], 0.0101; in assay [17], 0.202; in [18] it was -0.544; in [19], 0.824; in assay [20], 1.93. In addition, the z-score in [4] was -0.117 (inactive); in assay [12] it was -2.42.

Regarding `O=C1C2C=CC(C(O)C3CC=CCC3)N(Nc3ccc([N+](=O)[O-])cc3)C2C(=O)N1c1ccccc1` (stereo not given), the composite z-score is 0.811 in assay [1]; 1.47 in assay [2]; 1.03 in assay [3]; 1 in assay [5]; 1.1 in assay [6]; 0.619 in [7]. Also, the composite z-score was determined as 1.44 in assay [8]; 0.386 in [9]; 1.2 in assay [10]; 0.34 in [11]; 0.485 in assay [13]; 1.76 in [14]. For the same molecule, the composite z-score in assay [15] is -0.0685; in [16], 0.22; in assay [17], 0.262; in [18], 1.39; in assay [19], 1.75; in assay [20], 1.87. Also, the figures for the z-score in assay [4] and in [12] were 0.809 (inactive) and 0.276, respectively.

Take `CC[C@@H](O[Si](C#C[Si](C(C)C)(C(C)C)C(C)C)(C(C)C)C(C)C)c1cn([C@H](C)c2ccccc2)nn1`: the composite z-score in assay [1] was 0.43; in [2] it was 0.0317; in [3], -0.328; in assay [5], 0.403; in assay [6], 0.136; in assay [7], 0.533. In addition, the composite z-score in assay [8] was 0.658; in assay [9], 0.432; in assay [10], -0.142; in assay [11] it was 0.818; in [13], 0.435; in assay [14] it was -0.273. Besides, the composite z-score was -0.0786 in [15]; -0.0758 in assay [16]; 0.0637 in [17]; -0.28 in assay [18]; 0.651 in [19]; 0.188 in [20]. The z-score in assay [4] was 0.242 (inactive); in assay [12] it was -0.772.

With `CCOC(=O)C[C@H]1[C@H](OC(=O)Cc2ccc3c(c2)OCO3)[C@@H](NC(=O)CC(C)C)c2cc(OCCCO)ccc2N1C(=O)c1ccc2ccccc2n1`, the composite z-score in assay [1] was 1.26; in assay [2], 0.0956; in assay [3] it was -0.252; in assay [5], 0.891; in [6], 0.614; in assay [7], 0.255. Besides, the composite z-score in [8] amounted to 1.19; in [9], 0.743; in assay [10] it was 0.242; in assay [11], 1; in assay [13], 0.305; in assay [14], 0.42. The composite z-score in assay [15] was -0.717; in [16], -0.0405; in assay [17], -0.221; in [18], -0.0208; in [19] it was 0.633; in assay [20] it was 0.185. Also, the z-score in [4] was -0.881 (inactive); in assay [12], -0.699.
